From PubChem
In the library only some 1.6% were active in any assay of this set; here they are far more common.
PTK2B oligo ant = antagonists of human Pyk2 oligomerization | Q14289 | Q293 cells, Pyk2 FERM NanoBiT luminescence; active compounds read low | z-score (the deposit names both 25 µM and 10 µM) | AID 1347419 | 0.83% of 99,000 active;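 active means Z-score of -3 or lower, scaled per plate to the spread of control and sample wells; inactive means z-score above -3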;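 further: negative z-score means lost luminescence so less FERM oligomerization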
Target sequence (Q14289 whole entry, looked up): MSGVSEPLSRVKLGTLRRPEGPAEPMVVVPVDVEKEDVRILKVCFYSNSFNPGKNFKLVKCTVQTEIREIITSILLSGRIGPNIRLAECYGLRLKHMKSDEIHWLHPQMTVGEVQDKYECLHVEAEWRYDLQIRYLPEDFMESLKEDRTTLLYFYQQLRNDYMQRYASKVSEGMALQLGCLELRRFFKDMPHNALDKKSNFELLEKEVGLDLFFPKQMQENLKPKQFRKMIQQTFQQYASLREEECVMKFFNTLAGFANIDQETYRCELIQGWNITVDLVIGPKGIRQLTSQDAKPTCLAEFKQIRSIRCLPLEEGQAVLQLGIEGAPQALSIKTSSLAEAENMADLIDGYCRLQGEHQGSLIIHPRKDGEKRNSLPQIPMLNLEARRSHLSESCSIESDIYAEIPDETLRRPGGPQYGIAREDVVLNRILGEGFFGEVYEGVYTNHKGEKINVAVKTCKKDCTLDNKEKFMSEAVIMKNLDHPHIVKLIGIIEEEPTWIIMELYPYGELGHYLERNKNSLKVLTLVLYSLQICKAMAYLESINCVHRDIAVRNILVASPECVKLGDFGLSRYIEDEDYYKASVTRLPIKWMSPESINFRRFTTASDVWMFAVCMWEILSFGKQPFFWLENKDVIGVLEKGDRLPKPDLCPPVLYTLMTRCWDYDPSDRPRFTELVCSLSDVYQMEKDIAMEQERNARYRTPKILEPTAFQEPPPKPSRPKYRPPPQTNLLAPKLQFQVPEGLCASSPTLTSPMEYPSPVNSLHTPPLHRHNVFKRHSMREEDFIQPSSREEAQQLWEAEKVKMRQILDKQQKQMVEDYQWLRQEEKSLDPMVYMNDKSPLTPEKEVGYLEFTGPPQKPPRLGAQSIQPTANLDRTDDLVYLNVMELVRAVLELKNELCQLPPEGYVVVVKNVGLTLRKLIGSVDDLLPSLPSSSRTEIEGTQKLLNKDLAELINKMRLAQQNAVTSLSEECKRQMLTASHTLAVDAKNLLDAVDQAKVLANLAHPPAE
sEH inh = soluble epoxide hydrolase (human) inhibition; recombinant human sEH enzymatic activity assay; inhibition, % at 2 µM; 0.34% of 91,000 active; P34913; in the data active means inhibition above about 80%
sEH act = increases human soluble epoxide hydrolase activity | purified human sEH enzymatic activity, activator screen | P34913 | 0.04% of 91,000 active | activation, % at 2 µM; in the data active means activation above about 37%
PLK1 PBD inh = Plk1 (human) PBD binding inhibition. AID 693. Plk1 PBD phosphopeptide binding, fluorescence polarization. inhibition, %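 (tested at about 20 µM)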. 0.13% of 97,000 active. P53350; in the data active means inhibition above about 34%, passing the limit was not always enough
PLK1 inh = blocks human PLK1 kinase activity | P53350 | recombinant PLK1 kinase, TR-FRET peptide phosphorylation | inhibition, % at 10 µM | 0.53% of 97,000 active | AID 619;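 active means inhibition of 50% or more in the single-concentration screen; inactive means inhibition below 50%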;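 further: 0% = DMSO max control and 100% = H-89 dihydrochloride min control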
PBD redox DR = generates H2O2 by redox cycling, flagging false Plk1 PBD hits | 120 tested, under 10 active | AID 876 | redox cycling H2O2 generation, DTT, counter-screen | shares compounds with PLK1 PBD inh | EC50, µM; call rule not given here
The depositor's hits bear a star; nt = no result shown.

SMILES | PTK2B oligo ant | sEH inh | sEH act | PLK1 PBD inh | PLK1 inh | PBD redox DR
CCOC(=O)c1ccc(NC(=O)C2CC2)cc1 | -0.65 | 9.7 | -10.5 | 23.9 | -5.7 | nt
CCC(=O)N1CCN(c2ccc(NC(=O)c3ccc4c(c3)OCO4)cc2)CC1 | 1.06 | 7.8 | -7.7 | 44.3* | -9.9 | >50
CCC(C)c1ccc(NC(=O)C2CC2)cc1 (stereo unspecified) | 0.02 | 16.7 | -17.3 | 63.1* | -12.0 | >50
O=C1CN(c2ccc(Br)cc2)C(=O)N1CC(=O)N1CCCc2ccccc21 | -1.01 | 10.4 | -6.5 | 45.7* | -16.2 | >50
CC(C)CN1C(=O)C(=O)N(CC(=O)NCc2ccc3c(c2)OCO3)C1=O | 1.49 | -21.9 | 21.8 | 42.4 | -9.3 | nt
CC(C)=CC(=O)NCCc1ccccc1 | 0.55 | 20.7 | -16.1 | 51.4* | -4.7 | >50
CC(C)OCCCNC(=O)c1ccc(NC(=O)C2CCCO2)cc1 (stereo unspecified) | 0.86 | nt | nt | 34.9* | -7.2 | >50
COC(=O)c1ccc(COc2ccccc2/C=N/NS(=O)(=O)c2ccccc2)cc1 | -1.73 | 2.2 | 0.5 | 12.2 | 12.1 | nt
COc1cccc(/C=N/n2c(N)c(S(=O)(=O)c3cccs3)c3nc4ccccc4nc32)c1 | -0.53 | -5.4 | 6.3 | -2.8 | -11.0 | nt
O=C(c1ccc(-n2cnnn2)cc1)N1CCCCC1 | 0.53 | 4.0 | -4.7 | 48.1* | -9.4 | >50
CCN1C(=O)/C(=C/c2nc3ccccc3c(=O)n2-c2ccccc2)c2ccccc21 | -3.18* | 11.7 | -9.2 | 56.7* | -17.9 | >50
C=CCn1c2ccccc2c2nnc(SCc3ccc4nonc4c3)nc21 | -1.36 | nt | nt | 50.1* | -6.3 | >50
Cc1cccc(OCCCC(=O)N2CCCc3ccccc32)c1C | 0.2 | 4.7 | -3.8 | -18.0 | -3.7 | nt
CCC1=Nc2ccc(Br)cc2C(c2ccccc2)N1CC(=O)OC (stereo unspecified) | -0.88 | 9.1 | -6.2 | 15.6 | -8.6 | nt
O=C(CSc1ncnc2nc[nH]c12)N1CCOCC1 | 0.91 | 1.6 | -1.6 | -16.9 | 20.6 | nt
CC1CCCC(NC2CCCCNC2=O)C1 (stereo unspecified) | 0.25 | -6.8 | 8.5 | 42.6* | -2.3 | >50
Cc1ccccc1N1C(=O)C(Oc2ccc(Cl)cc2)C1CNC(C)(C)C (stereo unspecified) | -1.1 | nt | nt | nt | nt | nt
CS(=O)(=O)N(Cc1ccc(C(=O)NCc2ccco2)cc1)c1ccccc1 | -0.09 | 18.9 | -18.9 | -0.8 | -5.9 | nt
O=C(Nc1nc2ccccc2s1)c1cc2c(s1)-c1ccccc1OC2 | nt | -23.8 | 22.6 | 52.8* | -15.8 | >50
Nc1cc2nsnc2cc1Br | -0.23 | 5.6 | -3.4 | 118.5* | 24.9 | 13.3*
Cc1sc2ncnc(OCC(=O)NCc3cccs3)c2c1C | 0.55 | 15.3 | -12.0 | -4.1 | 16.8 | nt
COc1ccc(COC(=O)NNC(=O)c2ccccc2Cl)cc1 | -0.32 | 5.8 | -7.4 | -7.2 | -0.9 | nt
COc1ccc(N(C)C2=NS(=O)(=O)c3ccccc32)cc1 | 0.87 | -1.9 | 2.8 | 54.0* | 5.5 | >50
C=C(C)CN(CC)c1nc(N)c2c(N)nc3c(c2c1C#N)CC(=O)N3C12CC3CC(CC(C3)C1)C2 | -1.22 | 4.2 | -4.5 | 18.4 | -15.8 | nt
CCc1nc2cc(Cl)c(Cl)cc2[nH]1 | 0.66 | -4.5 | 4.6 | 49.8* | 1.9 | >50
SMILES | PTK2B oligo ant | sEH inh | sEH act | PLK1 PBD inh | PLK1 inh | PBD redox DR
CCOc1ccccc1Nc1nc(N)nc(CN(C)C2CCCCC2)n1 | -0.38 | 3.8 | -3.8 | -11.9 | -6.3 | nt
COc1ccc(N2CCN(C(c3ccccc3)c3nnnn3Cc3ccc(F)cc3)CC2)cc1 (stereo unspecified) | -2.39 | -12.7 | 13.2 | 5.2 | -10.2 | nt
O=C(Nc1nc(-c2ccc(S(=O)(=O)N3CCCCCC3)cc2)cs1)c1cccs1 | -0.61 | 2.2 | 1.6 | 1.5 | -11.2 | nt
CCOC(=O)Cc1csc(NC(=O)CSc2nnc(-c3ccc(F)cc3)o2)n1 | 2.6 | 6.1 | -6.1 | 40.4* | 5.3 | >50
CS(=O)(=O)N1CCN(C/C=C/c2ccccc2)CC1 | 0.77 | -4.3 | -0.1 | 46.5* | 7.9 | >50
Cc1ccc(-c2cc(C(F)F)nc(NCC3CCCO3)n2)cc1 (stereo unspecified) | -0.94 | -10.7 | 8.6 | -6.6 | -10.1 | nt
Cc1nn(C(C)C(=O)N2CCCCC2)c(=O)c2c1sc1ccccc12 (stereo unspecified) | -1.22 | -6.0 | 4.6 | 43.3* | -9.3 | >50
COC(=O)c1ccccc1NC1=C/C(=N\S(=O)(=O)c2cccs2)c2ccccc2C1=O | -4.96* | -16.4 | 17.0 | 56.1* | 6.6 | >50
CCCCCCCCCCOC(=O)c1csc2nnsc12 | 0.07 | -10.2 | 9.3 | -1.7 | -15.3 | nt
CS(=O)(=O)N(CC(=O)N1CCN(c2ccccc2)CC1)c1ccc(Cl)c(C(F)(F)F)c1 | 1.09 | 2.0 | -2.9 | -16.9 | -1.2 | nt
NC(=O)C1(N2CCCCC2)CCN(C(=O)NC2CCCCC2)CC1 | -0.12 | -6.7 | 5.3 | 51.9* | -3.5 | >50
CCOC(=O)CSc1nc(N)c(C#N)c(-c2cccs2)c1C#N | -1.34 | -0.2 | 0.5 | -18.8 | -15.3 | nt
Cc1ccc(OCC(=O)Nc2ccc(N3CCOCC3)cc2)cc1 | 1.37 | nt | nt | 39.2* | -8.1 | >50
O=C(Nc1ccc(Cl)cc1)Nc1ccc(N2CCOCC2)cc1 | -1.32 | 63.4 | -62.6 | 3.8 | -11.0 | nt
CC(=O)c1ccccc1NC(=O)CSc1nnc2ccccn12 | nt | -1.5 | -4.1 | -9.9 | -8.7 | nt
CNC(=O)CC(C(=O)O)c1ccc(OCC(C)C)cc1 (stereo unspecified) | 0.36 | 9.3 | -5.8 | 64.3* | -3.9 | >50
CCc1ccc(OCC(=O)NC(=S)Nc2ccc(S(=O)(=O)NC3CCCCC3)cc2)cc1 | 1.69 | 23.6 | -21.2 | -15.5 | -3.0 | nt
Cc1[nH]n2c(=O)cc(-c3ccc([N+](=O)[O-])cc3)nc2c1-c1ccccc1 | -0.59 | 9.3 | -8.7 | 34.7* | -1.6 | >50
COc1ccc(S(=O)(=O)N(C)CC(=O)Nc2ccccc2C(F)(F)F)cc1 | 1.55 | -1.2 | 5.2 | 35.2* | -14.6 | >50
CC1Cn2c(nnc2-c2ccccc2O)S1 (stereo unspecified) | nt | 11.7 | -12.5 | 26.7 | -19.5 | nt
Cc1ccc(NC(=O)CN2CCCN(S(=O)(=O)c3ccc(Br)s3)CC2)cc1 | -0.66 | -5.1 | 4.7 | -18.2 | -4.0 | nt
Cc1cccc(NC(=S)NNC(=O)c2nn(C)cc2Cl)c1 | 0.43 | -1.6 | 1.5 | -3.6 | -14.5 | nt
O=C(Nc1ccc(Cl)c([N+](=O)[O-])c1)c1cnccn1 | 4.7 | nt | nt | nt | nt | nt
O=C1CCN2C=Nc3cccc4ccc1c2c34 | 0.43 | -16.1 | 14.6 | 51.5* | -19.6 | >50
CCOc1ccccc1N1CCN(C2=C(NS(=O)(=O)c3cccs3)C(=O)c3ccccc3C2=O)CC1 | -0.46 | 6.9 | -7.0 | 58.7* | 6.6 | >50
CCCCNc1oc(-c2ccc(OC)cc2)nc1S(=O)(=O)c1ccccc1 | 0.65 | 15.1 | -13.2 | -2.6 | 2.7 | nt
CC1Cn2c(nnc2-c2cc3ccccc3cc2O)S1 (stereo unspecified) | -0.61 | -0.5 | 3.8 | 57.5* | -4.7 | >50
CCn1c(SCC(=O)Nc2cc3oc4ccccc4c3cc2OC)nnc1-c1cccs1 | -2.24 | 3.2 | -2.0 | 26.1 | -12.7 | nt
COc1ccc(C2(CNC(=O)CCC(=O)O)CCCC2)cc1OC | 0.75 | -10.5 | 11.3 | 0.8 | -8.1 | nt
NC(=O)C1CCN(C2=C(Cl)C(=O)c3ccccc3C2=O)CC1 | 0.28 | 3.8 | -1.0 | 66.2* | 10.6 | >50
